Several values for one entry are separate records, joined by “and”; a condition that tells them apart may be missing. Equal values may be shown once. Inconclusive results are not listed. Activity calls are given as the source filed them. Unless noted, the call rests on the fitted dose curve; in most records, active means well fitted curve in the direction sought with a large enough effect in the repeat runs; inconclusive means weak or mixed curves; inactive means no such curve, though single readings can be large; an effect the other way counts as inactive or inconclusive.
What was measured:
[1] = qHTS assay to identify small molecule agonists of the hypoxia (HIF-1) signaling pathway - cell viability counter screen (AID 1224844; calls by dose curve; further: nearly all actives have a fitted effect of over 50% in size; further: potency means the concentration at half of the fitted maximal effect)
Method in brief: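 In this counter screen, HRE-bla ME-180 cell viability after 17 hrs of compound exposure at 37C was read by CellTiter-Glo luminescence, multiplexed with the beta-lactamase reporter measurement.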

[2] = qHTS assay to identify small molecule agonists of H2AX (AID 1224845; active means well fitted activation curve with a large enough effect in the signal ratio in the repeat runs, not every such curve was filed as active; the % refers to the signal ratio; further: potency means the concentration at half of the fitted maximal effect)
Method in brief: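 Wild-type CHO-K1 cells, plated overnight, exposed 3hr at 37C to 15 concentrations (0.76% DMSO final). Lysed, then HTRF anti-pH2AX (S139) cryptate and anti-H2AX-d2 antibodies, 24 hr room temperature; 665/620 nm emission read.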

[3] = qHTS RealTime-Glo MT Cell Viability Assay in HepG2 cells - 24 hour (AID 1224867); further: nearly all actives have a fitted effect of over 50% in size; further: potency means the concentration at half of the fitted maximal effect
Method in brief: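 Cells + NanoLuc/prosubstrate dispensed (600 cells/well) → 5 h at 37 C/5% CO2 → compounds in DMSO transferred → 40 h incubation at 37 C, luminescence read at 0, 8, 16, 24, 32, 40 h.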

[4] = qHTS RealTime-Glo MT Cell Viability Assay in HEK293 cells - 32 hour (AID 1224868); further: nearly all actives have a fitted effect of over 50% in size; further: potency means the concentration at half of the fitted maximal effect
Method in brief: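 Tox21 10K qHTS, HEK293, 600 cells/well, RealTime-Glo reagent co-dispensed with cells; 5 h preincubation, compound by pintool, 37 C, luminescence at 0–40 h.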

[5] = A CellTox Green Cytotoxicity Assay to monitor cytotoxicity in HEK293 cells - 0 hour (AID 1224869); further: nearly all actives have a fitted effect of over 50% in size
Method in brief: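 Real-time, in one plate: 600 HEK293 cells/well with dead-cell DNA dye, pinned compound after 5 h, 37 C incubation over 40 h; viable cells give no appreciable fluorescence.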

[6] = qHTS RealTime-Glo MT Cell Viability Assay in HepG2 cells - 40 hour (AID 1224870); further: nearly all actives have a fitted effect of over 50% in size; further: potency means the concentration at half of the fitted maximal effect
Method in brief: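 HepG2 cells (600/well) mixed with RealTime-Glo MT reagent, settled 5 h at 37 C/5% CO2 before compound addition. Nonlytic NanoLuc luminescence from viable-cell prosubstrate reduction read repeatedly during 40 h treatment at 37 C.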

[7] = qHTS assay to identify small molecule agonists of H2AX - cell viability counter screen (AID 1224847; calls by dose curve; further: nearly all actives have a fitted effect of over 30% in size; further: potency means the concentration at half of the fitted maximal effect)
Method in brief: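 CHO-K1 cells plated overnight at 37C, then exposed 3 h at 37C to compounds at 15 concentrations (0.76% DMSO final). Viability by CellTiter-Glo luminescence after 30 min at room temperature.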

[8] = qHTS assay to identify small molecule agonists of the hypoxia (HIF-1) signaling pathway (AID 1224846; active means well fitted activation curve with a large enough effect in the signal ratio in the repeat runs, not every such curve was filed as active; the % refers to the signal ratio)
Method in brief: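 ME-180 HRE-bla reporter cells; compounds in DMSO, 17 h at 37C; read-out beta-lactamase via CCF4-AM FRET.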

[9] = qHTS assay to identify small molecule antagonists of the estrogen related receptor (ERR) signaling pathway from Tox21 library (AID 1224848); further: nearly all actives have a fitted effect of over 50% in size; further: potency means the concentration at half of the fitted maximal effect
Method in brief: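 Compounds dissolved in DMSO are pin-transferred onto ERR reporter cells (2,000 per well) that have settled for 6 h at 37 C. Plates then incubate 18 h at 37 C before ONE-Glo luciferase reagent and a luminescence read 30 min later.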

[10] = qHTS assay to identify small molecule agonists of the estrogen related receptor (ERR) signaling pathway from Tox21 library (AID 1224849; calls by dose curve; further: nearly all actives have a fitted effect of over 15% in size); conditions: ERR reporter cell line, ONE-Glo luciferase, 18 h; at 92.4 µM (top of the series) unless noted
Method in brief: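 Luciferase activity in ERR pathway reporter cells served as the agonist readout; exposure lasted 18 h at 37 C, with ONE-Glo detection after 30 min at room temperature.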
On the % scale 0 is the no-effect control and ±100 the full control effect.

Cc1ccc([N+](=O)[O-])[c]2c1[O][Hg]2
inactive: Potency [5]
active: Potency [1] 2.13 µM | Potency [2] 0.695 µM | Potency [3] 2.39 µM | Potency [4] 3.79 µM | Potency [6] 3.01 µM

O=C(O)[C@H](O)[C@@H](O)C(=O)O
inactive: Potency [1] | Potency [2] | Potency [7] | Potency [3] | Potency [4] | Potency [6]

CCOP(=O)(OCC)Oc1nc(Cl)c(Cl)cc1Cl
inactive: Potency [1] | Potency [2] | Potency [7] | Potency [3] | Potency [4] | Potency [5] | Potency [6]

CC(C)[C@@H](Nc1ccc(C(F)(F)F)cc1Cl)C(=O)OC(C#N)c1cccc(Oc2ccccc2)c1 (some centres not stated)
inactive: Potency [1] | Potency [2] | Potency [3] | Potency [4] | Potency [5]

CCOC(=O)Cc1ccccc1
inactive: Potency [1] | Potency [2] | Potency [7] | Potency [3] | Potency [4] | Potency [5] | Potency [6]

O=c1c2ccccc2c(=O)c2c1cc(Cl)c1[nH]c3c([nH]c12)c(Cl)cc1c(=O)c2ccccc2c(=O)c13
inactive: Potency [1] | Potency [8] | Potency [7] | Potency [9] | activity change, positive = activation [10] -7.42% | Potency [3] | Potency [4] | Potency [5] | Potency [6]

c1ccc2nc(N3CCNCC3)ccc2c1
inactive: Potency [1] | Potency [2] | Potency [7] | Potency [3] | Potency [4] | Potency [5] | Potency [6]

CC(Cc1ccc(O)cc1)NCC(O)c1cc(O)cc(O)c1 (configuration not stated)
inactive: Potency [1] | Potency [2] | Potency [7] | Potency [3] | Potency [4] | Potency [5] | Potency [6]

O=[N+]([O-])c1cccc2cccc([N+](=O)[O-])c12
inactive: Potency [1] | Potency [8] | Potency [7] | Potency [3] | Potency [4] | Potency [5] | Potency [6]

CC(=O)C(Cl)C(=O)N(C)C (configuration not stated)
inactive: Potency [8] | Potency [7] | Potency [3] | Potency [4] | Potency [5] | Potency [6]
active: Potency [1] 43.6 µM

CC(C)c1c(CN(C)C(C)Cc2ccccc2)n(C)n(-c2ccccc2)c1=O (configuration not stated)
inactive: Potency [2] | Potency [8] | Potency [7] | Potency [3] | Potency [5] | Potency [6]

Fc1ccc(C(OCCN2CCN(CCCc3ccccc3)CC2)c2ccc(F)cc2)cc1
inactive: activity change, positive = activation [10] -58.9% [at 42.5 µM] | Potency [5]
active: Potency [1] 16.9 µM | Potency [7] 55.2 µM | Potency [9] 6.68 µM | Potency [3] 23.9 µM | Potency [4] 9.52 µM | Potency [6] 26.8 µM

O=C1C(Cl)=C(Cl)C(=O)C(Cl)=C1Cl
active: Potency [1] 54.8 µM and 38.9 µM | Potency [9] 24.3 µM | Potency [4] 24.5 µM and 19.5 µM
inactive: Potency [7] | activity change, positive = activation [10] -23.7% and -49% | Potency [5]

COP(=S)(OC)Oc1nc(Cl)c(Cl)cc1Cl
inactive: Potency [2] | Potency [8] | Potency [7] | Potency [9] | activity change, positive = activation [10] -11.3% | Potency [3] | Potency [4] | Potency [5] | Potency [6]

O.O.O.O=C([O-])[C@H]([O-])[C@@H]([O-])C(=O)[O-].O=C([O-])[C@H]([O-])[C@@H]([O-])C(=O)[O-].[K+].[K+].[Sb+3].[Sb+3]
active: Potency [2] 114 µM
inactive: Potency [7]

CCC(C)c1cccc(C(C)CC)c1O (configuration not stated)
active: Potency [7] 35.7 µM
inactive: Potency [1] | Potency [3] | Potency [4] | Potency [5] | Potency [6]

CCC(OC(C)=O)C(CC(C)NC)(c1ccccc1)c1ccccc1 (configuration not stated)
inactive: Potency [2] | Potency [8] | activity change, positive = activation [10] -58.4% | Potency [5]
active: Potency [7] 128 µM | Potency [9] 69.2 µM | Potency [3] 62.2 µM | Potency [4] 55.4 µM | Potency [6] 62.2 µM

CC(=O)[O-].CC(=O)[O-].O.O.[Zn+2]
inactive: Potency [2] | Potency [7] | Potency [3] | Potency [4] | Potency [5] | Potency [6]

Cc1cccc(Cc2cnc[nH]2)c1C
inactive: Potency [1] | Potency [7] | Potency [3] | Potency [4] | Potency [5]

CO/N=C(\C(=O)OC)c1ccccc1CO/N=C(\C)c1cccc(C(F)(F)F)c1
inactive: Potency [2] | Potency [3] | Potency [5] | Potency [6]
active: Potency [7] 2.01 µM | Potency [4] 12.3 µM

CC(C)N(C(=O)CCl)c1ccccc1
active: Potency [9] 15.4 µM and 13.7 µM
inactive: activity change, positive = activation [10] -77.7% and -74.7%

CN(C)C(=S)SSC(=S)N(C)C
active: Potency [1] 171 nM and 347 nM | Potency [7] 49.8 µM and 89.8 µM and 49.2 µM | Potency [3] 54.2 µM and 436 nM and 379 nM | Potency [4] 242 nM and 245 nM | Potency [6] 54.2 µM and 219 nM and 169 nM
inactive: Potency [5]

O=S(=O)(NS(=O)(=O)C(F)(F)F)C(F)(F)F
active: Potency [7] 56.5 µM | Potency [4] 1.94 µM
inactive: Potency [2] | Potency [3] | Potency [5] | Potency [6]

S=C=NCCc1ccccc1
active: Potency [4] 49.1 µM
inactive: Potency [1] | Potency [7] | Potency [5]

O=[N+]([O-])c1ccc(CCl)cc1
inactive: Potency [2] | Potency [8] | Potency [7] | Potency [9] | Potency [3] | Potency [6]

N#CC(C#N)=NNc1cccc(Cl)c1
inactive: activity change, positive = activation [10] -57.7% | Potency [5]
active: Potency [1] 3.09 µM | Potency [9] 0.77 µM | Potency [3] 19.5 µM | Potency [4] 4.9 µM | Potency [6] 19.5 µM

From PubChem BioAssay (Tox21)
